In publication PMC4336329 (PLoS ONE, 2015):
Out of some 310,000 compounds screened, about 2,200 (0.71%) showed an effect of 50% or more. The effect is printed as a negative number. Many of the other results were omitted from the sample, so strong results are more common in it than they were.

biological target: human ether-à-go-go-related gene (hERG) potassium channel (human, UniProt Q12809); assay: primary screen, population patch clamp on CHO cells stably expressing hERG; higher = less effect of the substance
Sequence (Q12809 whole entry, looked up): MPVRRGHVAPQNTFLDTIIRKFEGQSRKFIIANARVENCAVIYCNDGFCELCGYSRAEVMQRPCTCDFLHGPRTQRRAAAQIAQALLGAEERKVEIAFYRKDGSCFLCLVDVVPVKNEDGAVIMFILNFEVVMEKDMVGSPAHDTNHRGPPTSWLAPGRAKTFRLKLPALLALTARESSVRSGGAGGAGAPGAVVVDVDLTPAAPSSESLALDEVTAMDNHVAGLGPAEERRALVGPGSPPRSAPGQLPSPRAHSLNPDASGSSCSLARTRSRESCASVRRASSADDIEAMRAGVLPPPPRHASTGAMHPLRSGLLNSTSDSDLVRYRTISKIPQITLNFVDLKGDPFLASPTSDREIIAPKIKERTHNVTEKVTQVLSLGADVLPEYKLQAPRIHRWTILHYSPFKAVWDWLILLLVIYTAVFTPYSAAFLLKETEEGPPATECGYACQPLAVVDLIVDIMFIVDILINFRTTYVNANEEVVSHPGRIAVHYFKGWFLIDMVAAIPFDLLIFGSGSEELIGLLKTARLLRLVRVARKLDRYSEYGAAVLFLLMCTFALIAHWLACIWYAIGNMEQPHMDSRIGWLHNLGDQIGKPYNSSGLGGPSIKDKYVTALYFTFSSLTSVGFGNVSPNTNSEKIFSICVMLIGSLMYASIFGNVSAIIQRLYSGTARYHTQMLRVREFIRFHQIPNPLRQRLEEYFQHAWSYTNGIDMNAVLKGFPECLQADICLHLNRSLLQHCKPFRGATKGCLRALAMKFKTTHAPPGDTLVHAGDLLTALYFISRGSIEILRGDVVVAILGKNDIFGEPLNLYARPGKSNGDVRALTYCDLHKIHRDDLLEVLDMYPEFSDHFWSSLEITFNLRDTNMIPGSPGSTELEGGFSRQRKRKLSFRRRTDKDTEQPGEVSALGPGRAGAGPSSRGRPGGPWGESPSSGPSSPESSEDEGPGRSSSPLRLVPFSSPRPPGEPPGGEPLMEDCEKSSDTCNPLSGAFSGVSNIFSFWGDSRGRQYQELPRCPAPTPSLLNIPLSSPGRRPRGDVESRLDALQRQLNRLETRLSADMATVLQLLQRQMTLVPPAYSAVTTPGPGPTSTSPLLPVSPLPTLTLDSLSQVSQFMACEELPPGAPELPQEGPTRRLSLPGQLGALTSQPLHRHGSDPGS

| SMILES | hERG current change (%, negative = inhibition) at 1uM [%] |
| --- | --- |
| O=C(CN1CCN(C(=O)c2cncn2-c2ccccc2)CC1)Nc1ccccc1Cl | -83.4 |
| Cc1cc(C)n2c(Br)c(CSc3nc4ccccc4o3)nc2n1 | -53 |
| Cc1ccc(CN2C3CCCC2CC(NC(=O)c2ccc(F)cc2)C3)cc1 (stereo not drawn) | -77 |
| CCOCCCNC(=S)Nc1ccc2nc(N3CCN(CC)CC3)cc(C)c2c1 | 10.7 |
| O=C(N/C(=C\c1ccc(Cl)cc1)C(=O)N1CCOCC1)c1ccc([N+](=O)[O-])cc1 | -88.2 |
| Cc1sc2ncnc(N3CCC(C(=O)N(C)CC(=O)Nc4ccccc4Br)CC3)c2c1C | -8.93 |
| CN1CCN(c2nc(Nc3ccc(O)cc3)nc3ccccc23)CC1.Cl | -1.34 |
| CN(C)CCCn1cnc2c(c1=N)C(c1ccccc1)c1ccc3ccccc3c1O2 (stereo not drawn) | -61.9 |
| CC(=O)Nc1cccc(OCc2c(F)cccc2Cl)c1 | 4.98 |
| Cc1ccc(-c2csc(NC(=S)NC(=O)/C=C/c3ccco3)n2)cc1 | 23.2 |
| Cc1cc(Cl)ccc1C(=O)C1CCCN(C2CCSCC2)C1 (stereo not drawn) | -49.3 |
| O=C1c2ccccc2-c2nc3ncnn3c(-c3ccccc3Cl)c21 | 5.18 |
| Cc1c(O[C@@H]2O[C@H](CO)[C@@H](O)[C@H](O)[C@H]2O)ccc2c1oc(=O)c1ccccc12 | 16.9 |
| Cc1cccn2c(=O)c3cc(C(=O)NCc4cccnc4)c(=N)n(CC4CCCO4)c3nc12 (stereo not drawn) | -78.5 |
| Cc1cc(OC(C)C(=O)NCCCn2ccnc2)c2c(C)cc(=O)oc2c1 (stereo not drawn) | 9.26 |
| CN(C)CCNc1nc2c(c(=O)[nH]c(=O)n2C)n1CC(O)COc1ccc(Cl)cc1Cl (stereo not drawn) | -30.6 |
| CC(=O)Nc1ccc(S(=O)(=O)N2CCC(n3cnc4cc(F)ccc43)CC2)cc1 | -26.4 |
| O=Cc1ccc(-n2nncc2-c2ccc([N+](=O)[O-])cc2)cc1 | -12.4 |
| O=C(COc1ccccc1)NNc1c2ccccc2nc2ccccc12 | 4.4 |
| c1cnc2ccc(C(c3nnnn3C3CCCCC3)N3CCCCC3)cc2c1 (stereo not drawn) | 1.89 |
| COc1cccc(NC(=O)Nc2cccc(C(=O)O)c2)c1 | 16.4 |
| CN1CCC(=O)N([C@H](CSc2ccccc2)c2ccccc2)CC1 | -46.4 |
| N#Cc1ccc(N2CCOCC2)nc1 | 1.37 |

| SMILES | hERG current change (%, negative = inhibition) at 1uM [%] |
| --- | --- |
| Cc1cccn2c(=O)c3cc(C#N)c(=N)n(CCCN4CCOCC4)c3nc12 | -78.1 |
| CCN(CC)c1ccc(/C=N/N2CCN(Cc3ccccc3)CC2)c(O)c1 | -0.743 |
| CCN1CCC(=NNC(=O)CC23CC4CC(CC(C4)C2)C3)CC1 | 11.5 |
| CN(C)S(=O)(=O)c1cccc(-c2nnc(SCc3ccc4c(c3)OCCO4)o2)c1 | -0.0123 |
| CN(C)c1ccc(/C=C(\NC(=O)c2ccccc2)C(=O)NCCCn2ccnc2)cc1 | 9.45 |
| CCOc1cccc2sc(N(CCCN(C)C)C(=O)c3ccc(C(=O)c4ccccc4)cc3)nc12.Cl | -29.5 |
| COc1ccc(-c2ccc(S(=O)(=O)n3nc(OC(=O)c4cccs4)cc3N)cc2)cc1 | 8.64 |
| O=C1CC2(CCN(C(=O)c3ccccc3Cl)CC2)Oc2ccccc21 | -27.6 |
| Cc1ccc(CN2CCC(C(=O)Nc3cccc(-c4cccc(F)c4)c3)CC2)o1 | -28.7 |
| O=C(Cc1csc(-c2ccccc2)n1)NCc1ccc(F)cc1 | 4.14 |
| CCC(c1nnnn1C1CCCCC1)N1CCN(C2CCCC2)CC1.Cl (stereo not drawn) | 11.6 |
| N#Cc1ccccc1S(=O)(=O)N1CCN(CC(=O)Nc2ccccc2C(=O)NC2CC2)CC1 | -25.4 |
| O=C(Cn1nnc(-c2ccc(Cl)cc2)n1)NC1CCS(=O)(=O)C1 (stereo not drawn) | 0.0052 |
| COc1cc(C(=O)Nc2ccc(C)cc2)c2ccccc2n1 | 7.49 |
| CCOC(=O)c1c(C2CC2)csc1NC(=O)CSCc1c(C)noc1C | 11.4 |
| O=C(Cn1cnc2c(oc3ccccc32)c1=O)NCC1CCCO1 (stereo not drawn) | 9.36 |
| CCCCC(c1nnnn1C1CCCC1)N1CCN(C2CCCCC2)CC1 (stereo not drawn) | -63.1 |
| O=C(CSc1nnc(-c2cccnc2)n1Cc1ccco1)c1ccc(Cl)cc1 | -21.1 |
| COc1ccc(N2CCN(C(=O)c3ccccc3)CC2)c([N+](=O)[O-])c1 | -33.8 |
| CC(C(=O)Nc1cccc(S(=O)(=O)N2CCOCC2)c1)N1CCN(C/C=C/c2ccccc2)CC1 (stereo not drawn) | -32.5 |
| COCCN(CC1CCCN(C2Cc3ccccc3C2)C1)C(=O)c1ccc(C(C)=O)cc1 (stereo not drawn) | -51.9 |
| OCC1(CCc2ccccc2)CCCN(C/C=C/c2ccccc2)C1 (stereo not drawn) | -53.6 |
